Results on 69 compounds are retold here after article PMC4552634, “A New Set of Chemical Starting Points with Plasmodium falciparum Transmission-Blocking Potential for Antimalarial Drug Discovery” (PLoS ONE, 2015).

Molecules are shown by their SMILES. About 3,200 (25%) of roughly 13,000 compounds showed an effect of 50% or more. This is one part of the list.

This assay concerns P. falciparum stage V gametocytes. The arrangement: BacTiter-Glo ATP luminescence viability of purified stage V gametocytes in 384-well plates, per cent inhibition versus DMSO. Particulars: 48 h, 5 µM; inhibitor.
As for `O=C(C=CC(=O)N1CCCCC1)NCc1ccccc1` [TCMDC-131645], the “% Inhibition” value was 19.39%.
Take `Cc1cccc(-c2nn(-c3ccccc3)cc2C(=O)Nc2nnc(C)o2)c1` [TCMDC-125039]: the “% Inhibition” value was -1.826%.
Consider `Fc1ccc(OC2CN(c3nccc(NCc4ccccc4Cl)n3)C2)cc1` [TCMDC-135110], for which the “% Inhibition” value came out at 91.97%.
For `Cc1cccc2nc(-c3ccc(-c4ccc(CN5CCCC(O)C5)cc4)cc3)[nH]c12.O=C(O)C(F)(F)F` (stereo not drawn) [TCMDC-133826] the value was 35.59%.
For `O=C1OC(c2ccccc2)(c2ccccc2)CN1C1CCN(Cc2ccc(O)c(Cl)c2)C1` (stereo not drawn) [TCMDC-136070], the “% Inhibition” value was -44.93%.
As for `COc1ccc2nc3cc(Cl)ccc3c(NCCCCCCNc3c4ccc(Cl)cc4nc4ccc(OC)cc34)c2c1` [TCMDC-137503], the “% Inhibition” value came out at 106.2%.
In the case of `CN(C)CCNc1ncnc2c1[nH]c1ccc(Cl)cc12` [TCMDC-124582], the “% Inhibition” value was 1.888%.
On to `CCC(CC)OC(=O)C(C)c1cccc(C(=O)c2ccccc2)c1` (stereo not drawn) [TCMDC-138666], for which the “% Inhibition” value was -7.418%.
The same measure for `O=C(/C=C/c1ccc(Cl)c(Cl)c1)N1CCC(CN2CCC(c3c(-c4ccccc4)[nH]c4ccccc34)CC2)CC1` [TCMDC-140653]: 54.21%; for `CCCc1cn2c3c(cc(C(=O)N[C@@H](Cc4ccccc4)[C@H](O)CNC4CCCCC4)cc13)N(CC)S(=O)(=O)CC2` [TCMDC-135773]: 81.38%; for `CN(C)CCc1c[nH]c2ccc(C(=O)Nc3ccc(-c4ccncc4)cc3)cc12` [TCMDC-132057]: 19.3%.
The same measure for `Cc1ccnc(NC(=O)c2cc(-c3cccc([N+](=O)[O-])c3)nc3onc(C)c23)c1` [TCMDC-124591]: 3.347%; for `Cc1noc(C)c1-c1cccc(CNCc2cccc(-c3ccc(-c4nc5cc(C(F)(F)F)ccc5[nH]4)s3)c2)c1.O=C(O)C(F)(F)F` [TCMDC-133055]: 0.7472%.
With `CCCCCCCN1CC[C@@H](CCCc2ccnc3ccc(OCC4CCCNC4)cc23)[C@@H](CC)C1` (stereo partly drawn) [TCMDC-139816], the “% Inhibition” value was 113%.
For `COc1ccc(CC2(CO)CCN(Cc3ccc(O)c(Cl)c3)CC2)cc1` [TCMDC-124684] the value was -47.93%; for `COc1ccc2nc(-c3ccccc3)cc(NCCCNc3cc(-c4ccccc4)nc4ccc(OC)cc34)c2c1.Cl` [TCMDC-137734], 124.9%.
The same measure for `CCC(C)NS(=O)(=O)c1ccc2nc(Nc3ccc(C)c(Cl)c3)n([C@H](C)C(C)(C)C)c2c1` (stereo partly drawn) [TCMDC-136238]: 38.05%; for `COc1c(C2=CCN(CCCCNC(=O)c3ccc(-c4ccc(C#N)cc4)cc3)CC2)c(C)cc2c1C(C)(C)CCC2(C)C` [TCMDC-135480]: 3.716%; for `Oc1ccc(Cl)cc1-c1cc(C(F)(F)F)nc(-c2ccccc2)n1` [TCMDC-123665]: 32.7%.
Take `COc1cccc(C(=O)Nc2ccc(-c3nc4ccccc4[nH]3)cc2)c1` [TCMDC-124429]: the “% Inhibition” value was 5.991%.
The same measure for `Cc1[nH]c(C)c(-c2ccc(CCc3ccc(F)cc3F)cc2)c(=O)c1Br` [TCMDC-135461]: 65.46%; for `Cc1ncc([N+](=O)[O-])n1CCOC(=O)NC(Nc1ccc(Br)cc1)C(Cl)(Cl)Cl` (stereo not drawn) [TCMDC-124219]: 76.02%.
For `COc1ccc(CNC2CCN(C)CC2)cc1-c1ccc(S(=O)(=O)NCCc2ccccn2)c(F)c1` [TCMDC-132264], the “% Inhibition” value is given as 102.9%.
For `COc1c(C2CCN(CCCCNC(=O)c3ccc(-c4ccc(C#N)cc4)cc3)CC2)ccc2c1C(C)(C)CCC2(C)C` [TCMDC-135481] the value was 92.96%.
For `Cc1ccccc1C1CCN(C2CCC(NC(=O)/C=C/c3c[nH]c4ccccc34)CC2)CC1` (stereo not drawn) [TCMDC-134103] the value was -47.56%; for `Fc1ccc2nc(-c3cccc(-c4ccc(CN5CCN(CCN6CCOCC6)CC5)cc4)c3)[nH]c2c1` [TCMDC-133942], 39.55%; for `CCn1c2c(c(=N)c3ccccc31)CCC2` [TCMDC-125756], -4.824%.
The same measure for `C1=C(c2c[nH]c3ccccc23)CCN(Cc2ccccc2)C1` [TCMDC-123457]: -71.35%; for `O=[N+]([O-])c1cccc(CNCC2CCN(Cc3ccc4ccccc4c3)CC2)c1` [TCMDC-141207]: 30.18%; for `CCCOC(=O)C1=C(C)NC2=C(C(=O)CC(c3ccc(OC)c(OC)c3)C2)C1c1cccc(O)c1` (stereo not drawn) [TCMDC-125632]: 53.3%.
`COc1ccc(CC2(c3ccc(F)cc3)N=C(N)N(CCCc3ccc(F)c(F)c3)C2=O)cc1` (stereo not drawn) [TCMDC-136542]: the “% Inhibition” value worked out at -2.474%.
With `CCOc1cc(C)ccc1C1CCN(CCCCNC(=O)c2cccc(-c3ccc(C(F)(F)F)cc3)c2)CC1` [TCMDC-138534], the “% Inhibition” value is reported as 29.59%.
The same measure for `CCOC(=O)c1ccc(NC(=O)Nc2cccc(-c3ccc(-c4nc5cccc(C)c5[nH]4)s3)c2)cc1` [TCMDC-133258]: -27.38%.
The same measure for `FC(F)(F)c1cccc(N2CCC(CN3CCC(c4c[nH]c5ccccc45)CC3)CC2)n1` [TCMDC-134280]: 19.45%; for `COc1ccc(-c2ccc(NC(=O)c3cccc(F)c3)cc2)cc1CN1CCCN(C)CC1` [TCMDC-132528]: 79.48%; for `Cc1cccc(CNc2nc(C)cc(N[C@@H](Cc3ccccc3)C(=O)NCCc3ccccc3)n2)c1` [TCMDC-134889]: -24.79%.
For `Nn1c(=O)oc2ccc(Cl)cc2c1=O` [TCMDC-125519] the value was 8.283%; for `CCC(O)(C#Cc1c(C)nc(N)nc1N)CC` [TCMDC-137329], 41.32%; for `O=C(/C=C/c1ccc(Cl)c(Cl)c1)NCCCCCN1CCC(NC(=S)Nc2cccc(Cl)c2)CC1` [TCMDC-135899], -1.091%.
Consider `CC(=O)Nc1ccc(Cl)c(Cl)c1` [TCMDC-125481], for which the “% Inhibition” value is -1.69%.
The same measure for `Cn1nc(-c2ccc(NC(=O)Nc3ccc4ccccc4c3)c(F)c2)c2cnc(NCCN3CCOCC3)nc21` [TCMDC-141561]: 17%.
`Oc1ccc2c(c1CNC1CCCCC1)CCCC2` [TCMDC-137501]: the “% Inhibition” value was determined as 23.3%.
`CC(C)CCNC(=O)C1Cc2c([nH]c3cc(Br)ccc23)C2(CCN(Cc3ccccc3)CC2)N1` (stereo not drawn) [TCMDC-141258]: the “% Inhibition” value is 102.3%.
Consider `CCCc1ccc(NC(=O)c2ccc(CN3CCCN(CC4CCCCC4)CC3)cc2)cc1` [TCMDC-136420], for which the “% Inhibition” value is -21.41%.
The same measure for `CC[C@H](C)CNC(=O)c1cncc(-c2cccc(CNC3Cc4ccccc4C3)c2)c1` [TCMDC-134218]: -33.07%.
For `CC1(CCc2ccccc2)N=C(N)N=C(N)C1c1ccc(Cl)c(Cl)c1` (stereo not drawn) [TCMDC-136376] the value was 33.71%.
For `Fc1ccc2nc(-c3cccc(-c4ccc(CNCCc5ccncc5)cc4)c3)[nH]c2c1` [TCMDC-132854] the value was 81.48%; for `CNCCNCc1ccc(-c2ccc(-c3nc4ccc(C(F)(F)F)cc4[nH]3)s2)cc1` [TCMDC-132838], 66.7%; for `Cc1c(C(=O)N2CCc3cc4nccc(N5CCN6CCC[C@H]6C5)c4cc32)cnn1-c1ccc(C#N)cc1` [TCMDC-141315], 14.04%.
As for `Cc1cc(-c2ccc3c(c2)CC[C@@H](N[C@@H](C)c2ccccc2)C3)cnc1N` [TCMDC-138130], the “% Inhibition” value came out at 26.54%.
For the compound `CC(C)(C)c1nn(-c2ccccc2)c2[nH]c(=O)c(CNC3CCCC3)cc12` [TCMDC-136483], the “% Inhibition” value is given as 5.874%.
The same measure for `O=C(Cc1ccc[n+]([O-])c1)Nc1cccc(-c2cccc(-c3nc4cc(F)ccc4[nH]3)c2)c1` [TCMDC-136989]: -50%; for `COc1ccc(-n2nc(C)c3c2NC(=O)CC3c2ccccc2OCc2ccccc2F)cc1` (stereo not drawn) [TCMDC-124907]: 2.012%.
Consider `COc1ccc(S(=O)(=O)N2CCCc3ccc(Br)cc32)cc1N1CCN(C(=O)C(Cl)(Cl)Cl)CC1` [TCMDC-139339], for which the “% Inhibition” value is recorded as 22.46%.
As for `COCCNCc1cccc(-c2ccc3c(Nc4cc(O)c(Cl)cc4F)ccnc3c2)c1` [TCMDC-138429], the “% Inhibition” value was found to be 38.53%.
For `CCCCCCCN1CCC(CCNc2ccnc3ccc(OC)cc23)CC1` [TCMDC-139197] the value was 97.49%.
For `O=C(CSc1cccc[n+]1[O-])c1ccc(Cc2ncc(C(F)(F)F)cc2Cl)s1` [TCMDC-125823] the value was 10.92%.
In the case of `COc1c(C2CCN(CCCCNC(=O)c3cc(-c4ccc(Cl)cc4)[nH]c3C)CC2)ccc2c1CCCC2` [TCMDC-135270], the “% Inhibition” value is listed as 45.24%.
On to `OC1(C(F)(F)F)CC(c2ccccc2)=NN1c1nncc(-c2ccccc2)n1` (stereo not drawn) [TCMDC-123864], for which the “% Inhibition” value is 70.72%.
Take `COc1cccc(C2(C)CCN(CCCCNC(=O)c3ccc(NC(=O)c4ccc(Cl)cc4)cc3)CC2)c1` [TCMDC-138368]: the “% Inhibition” value is recorded as -18.96%.
For the compound `CCOC(=O)C1=C(C)N=c2sc(=Cc3cc(Cl)ccc3O)c(=O)n2C1c1ccc(OC)cc1` (stereo not drawn) [TCMDC-124112], the “% Inhibition” value is on record as -5.89%.
The same measure for `Cc1cc(-c2ccc3c(c2)CCN(CCCOc2ccc4c(c2)CCN4C(=O)/C=C/c2ccccc2Cl)CC3)no1` [TCMDC-141470]: 81.48%; for `COc1ccc(CNC2CCN(C)CC2)cc1-c1ccc(S(=O)(=O)NCc2ccccc2)s1` [TCMDC-132253]: 85.45%.
As to `COCCCNC(=O)[C@H]1CNCCN1C(=O)c1ccccc1` [TCMDC-141239], the “% Inhibition” value was -7.699%.
Consider `CCc1cc2c3c(N)nc(N)nc3ccc2n1C(C)(C)C` [TCMDC-137306], for which the “% Inhibition” value was 29.54%.
The same measure for `N#CN1CC[C@H](CS(=O)(=O)c2cccc(Br)c2)C1` [TCMDC-133806]: 9.818%.
For `Oc1c(C(Nc2ccccn2)c2ccc(Cl)cc2Cl)ccc2cccnc12` (stereo not drawn) [TCMDC-125559] the value was 98.53%; for `Cc1cc(N2CCOCC2)nc(Nc2ccc(NC(=O)Nc3ccc(F)cc3)cc2)n1` [TCMDC-124956], -1.746%; for `O=S(=O)(NCCN1CCCC1)c1ccc(-c2ccc(CNC3Cc4ccccc4C3)cc2)cc1F` [TCMDC-132237], 105.2%.

The % Inhibition is the relative decrease from the control value, in per cent.
